The results in this text go back to PubChem BioAssay (EPA / NIEHS).

Assay [1] concerns the target Paired box protein Pax-6 (Homo sapiens) (UniProt P26367). In words: ATG_Pax6_CIS: Attagene CIS-FACTORIAL HepG2 Assay for human Paired Box 6 (PAX6) (AID 2282956). The conditions noted are these: HepG2 CIS-FACTORIAL PAX6 reporter transcription, RNA readout; actives raise or lower the signal. The method, boiled down:
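DMSO-referenced bidirectional fits of reporter mRNA fluorescence; HepG2 with transient cis-promoter MRTUs, 24 h post-dose, RT-PCR plus capillary electrophoresis detection.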

The nature of assay [2]: ATG_PXRE_CIS: Attagene CIS-FACTORIAL HepG2 Assay for human Pregnane X Receptor Element (PXRE) (AID 2282957). The conditions noted are these: HepG2 Attagene CIS-FACTORIAL PXRE reporter, mRNA; actives raise or lower the signal. The method, boiled down: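 Endogenous transcription factor activity in HepG2 was gauged through induction of reporter mRNA driven by a cis-regulating promoter element, sampled 24 h post-treatment. Activity was fitted in both directions against DMSO negative control.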

Assay [3] can be described thus: ATG_PPRE_CIS: Attagene CIS-FACTORIAL HepG2 Assay for human Peroxisome Proliferator-activated Response Element (PPRE) (AID 2282958). The conditions noted are these: HepG2 PPRE cis-element reporter, Attagene transcription factor profiling; actives raise or lower the signal. The gist of the method: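 Endogenous PPRE-driven transcription is measured in HepG2 cells carrying transfected multi-reporter constructs. Reporter transcripts are quantified by RT-PCR, HpaI digestion and capillary electrophoresis 24 h after dosing. DMSO baseline, bidirectional fit.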

Assay [4] can be described thus: ATG_RORE_CIS: Attagene CIS-FACTORIAL HepG2 Assay for human RAR-related Orphan Receptor Element (RORE) (AID 2282959). The following applies: HepG2 Attagene cis-factorial RORE reporter, mRNA; actives raise or lower the signal. The gist of the method:
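RORE reporter transcripts reflecting endogenous factor activity were read after 24 h compound exposure of transfected HepG2 cells, using reverse transcription, PCR, fluorescent labelling and capillary electrophoresis sizing. Gain or loss fitted against DMSO.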

A short description of assay [5]: ATG_Sox_CIS: Attagene CIS-FACTORIAL HepG2 Assay for human SRY-box transcription factor (SOX) (AID 2282960). The conditions noted are these: HepG2 Attagene cis-factorial SOX reporter, mRNA; actives raise or lower the signal. The gist of the method: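 Reporter transcripts, measured by RT-PCR and capillary electrophoresis of labelled fragments, report endogenous SOX transcription factor activity. Transiently transfected human HepG2 cells receive chemical for 24 h; changes in either direction are fitted relative to DMSO.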

Assay [6] addresses Transcription factor Sp1 (Homo sapiens) (UniProt P08047). In words: ATG_Sp1_CIS: Attagene CIS-FACTORIAL HepG2 Assay for human Specificity Protein 1 (Sp1) (AID 2282961). The following applies: HepG2 Sp1 cis-reporter transcription, actives raise or lower the signal. The method, boiled down: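 Read-out is reporter transcript level, measured by RT-PCR and fluorescent capillary electrophoresis after 24 h chemical treatment. System: transiently transfected HepG2 cells reporting endogenous transcription factor activity; gain or loss fitted against DMSO baseline.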

The nature of assay [7]: ATG_SREBP_CIS: Attagene CIS-FACTORIAL HepG2 Assay for human Sterol Regulatory Element Binding (SREBP) (AID 2282962). The conditions noted are these: HepG2 Attagene cis-factorial SREBP reporter, mRNA; actives raise or lower the signal. The gist of the method: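 In this cis-format assay, HepG2 liver cells express reporters controlled by promoter elements responsive to native transcription factors. Exposure lasts 24 h; reporter mRNA fluorescence from capillary electrophoresis gives the signal, fitted bidirectionally against DMSO.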

Assay [8] concerns the target Signal transducer and activator of transcription 3 (Homo sapiens) (UniProt P40763). In words: ATG_STAT3_CIS: Attagene CIS-FACTORIAL HepG2 Assay for human Signal Transducer and Activator of Transcription 3 (STAT3) (AID 2282963). The conditions noted are these: HepG2, Attagene cis-factorial STAT3 reporter transcription; actives raise or lower the signal. The gist of the method:
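Uses human liver HepG2 transiently carrying cis-regulated reporter transcription units. Following 24 h dosing, reporter mRNA induction was detected by RT-PCR and capillary electrophoresis, analysed bidirectionally versus DMSO.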

Assay [9] in a line: ATG_TA_CIS: Attagene CIS-FACTORIAL HepG2 Assay for human TA Basal Promoter (AID 2282964). The conditions noted are these: HepG2 Attagene CIS-factorial TA basal promoter reporter; actives raise or lower the signal. The gist of the method: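 Background-control readout: TA basal promoter reporter mRNA, fitted in both directions relative to DMSO. Measured by RT-PCR and capillary electrophoresis 24 hours after treating HepG2 human liver cells transiently carrying multiplexed cis-regulated reporter constructs.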

Assay [10] can be described thus: ATG_TCF_b_cat_CIS: Attagene CIS-FACTORIAL HepG2 Assay for human T-Cell-Factor with beta-catenin (TCF/b-cat) (AID 2282965). The following applies: HepG2 TCF/beta-catenin cis-reporter transcription, actives raise or lower the signal. The method, boiled down: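 In this cis-format system, transfected HepG2 cells report endogenous transcription factor activity. Readout after 24 h exposure is reporter transcript abundance from RT-PCR and capillary electrophoresis, analysed for gain or loss of signal versus DMSO.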

Where “and” joins values, the source holds several entries; their conditions need not be identical. Identical values can stand only once. Some compounds were tested as several samples or in several runs, with calls that do not always agree. Calls of active or inactive are those of the source. The calls were made as follows: active = hit-call score of the fitted dose curve at least 0.9, where 1 is the maximum; inactive = score below 0.9.

Chain of Signal transducer and activator of transcription 3 (Homo sapiens) (P40763 whole entry, looked up): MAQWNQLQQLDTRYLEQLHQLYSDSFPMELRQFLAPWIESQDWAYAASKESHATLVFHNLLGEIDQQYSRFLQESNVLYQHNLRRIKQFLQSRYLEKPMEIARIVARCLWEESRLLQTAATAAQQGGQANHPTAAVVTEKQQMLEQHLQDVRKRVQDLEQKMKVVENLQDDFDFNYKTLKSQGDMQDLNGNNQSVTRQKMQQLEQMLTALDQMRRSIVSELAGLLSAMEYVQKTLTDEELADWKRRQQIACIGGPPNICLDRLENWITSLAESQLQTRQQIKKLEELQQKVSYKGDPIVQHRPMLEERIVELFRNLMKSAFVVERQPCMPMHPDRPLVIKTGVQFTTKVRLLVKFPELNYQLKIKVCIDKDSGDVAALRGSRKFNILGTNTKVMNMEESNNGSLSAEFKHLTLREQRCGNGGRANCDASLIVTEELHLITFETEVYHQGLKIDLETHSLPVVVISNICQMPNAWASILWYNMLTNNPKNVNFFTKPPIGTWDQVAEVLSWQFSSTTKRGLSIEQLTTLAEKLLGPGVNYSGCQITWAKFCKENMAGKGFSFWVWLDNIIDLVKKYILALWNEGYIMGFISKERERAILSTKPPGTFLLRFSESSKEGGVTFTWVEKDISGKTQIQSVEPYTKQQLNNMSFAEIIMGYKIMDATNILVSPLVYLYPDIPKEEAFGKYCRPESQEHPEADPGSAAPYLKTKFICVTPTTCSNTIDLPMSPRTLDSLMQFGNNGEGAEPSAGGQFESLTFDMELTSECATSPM
Chain of Paired box protein Pax-6 (Homo sapiens) (P26367 whole entry, looked up): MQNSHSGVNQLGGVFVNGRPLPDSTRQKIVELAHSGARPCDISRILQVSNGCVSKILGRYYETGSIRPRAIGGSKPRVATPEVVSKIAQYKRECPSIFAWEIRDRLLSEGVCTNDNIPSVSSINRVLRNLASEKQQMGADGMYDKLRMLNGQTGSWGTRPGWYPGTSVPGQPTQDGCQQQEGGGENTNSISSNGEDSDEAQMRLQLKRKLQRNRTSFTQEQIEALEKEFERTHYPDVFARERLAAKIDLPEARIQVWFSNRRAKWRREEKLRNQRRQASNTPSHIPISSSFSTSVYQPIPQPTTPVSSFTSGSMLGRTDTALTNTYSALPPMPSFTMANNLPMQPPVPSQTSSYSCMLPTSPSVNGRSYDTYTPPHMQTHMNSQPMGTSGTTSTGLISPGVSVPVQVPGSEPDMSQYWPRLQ
Chain of Transcription factor Sp1 (Homo sapiens) (P08047 whole entry, looked up): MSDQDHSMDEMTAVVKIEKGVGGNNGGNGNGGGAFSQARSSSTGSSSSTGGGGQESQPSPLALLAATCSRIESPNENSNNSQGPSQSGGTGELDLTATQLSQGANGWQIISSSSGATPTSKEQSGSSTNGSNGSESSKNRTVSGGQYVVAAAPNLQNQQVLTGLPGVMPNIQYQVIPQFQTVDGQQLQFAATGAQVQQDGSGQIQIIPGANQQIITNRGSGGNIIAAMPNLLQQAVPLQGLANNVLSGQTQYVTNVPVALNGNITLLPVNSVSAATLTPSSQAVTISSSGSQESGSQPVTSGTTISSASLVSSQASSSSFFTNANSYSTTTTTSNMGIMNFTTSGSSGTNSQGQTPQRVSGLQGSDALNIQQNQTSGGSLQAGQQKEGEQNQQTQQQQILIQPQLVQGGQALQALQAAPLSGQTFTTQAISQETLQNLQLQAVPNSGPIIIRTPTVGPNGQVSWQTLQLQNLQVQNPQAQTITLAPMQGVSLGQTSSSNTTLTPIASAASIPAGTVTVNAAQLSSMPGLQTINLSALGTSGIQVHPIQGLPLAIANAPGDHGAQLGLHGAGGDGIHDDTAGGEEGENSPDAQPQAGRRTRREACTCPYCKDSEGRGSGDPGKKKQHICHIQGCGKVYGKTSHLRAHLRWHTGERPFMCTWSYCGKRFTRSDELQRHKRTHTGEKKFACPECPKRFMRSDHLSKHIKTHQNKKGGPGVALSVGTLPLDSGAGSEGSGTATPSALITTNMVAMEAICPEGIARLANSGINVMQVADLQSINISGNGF

As to `CC(C)COC(=O)CCCCC(=O)OCC(C)C`, the molecule was classed as inactive in assay [1], in [2], in assay [3], in [4], in assay [5] and in assay [6]. The result in [7], in assay [8] and in [9] was inactive.
In general, AC50 refers to the midpoint of the concentration-response curve, whichever way the signal moves. As to `CC1=C(C)S(=O)(=O)CCS1(=O)=O`, the molecule was classed as inactive in assay [1], in [2], in assay [4], in [5], in assay [6] and in assay [7]. Moreover, the molecule was called inactive in assay [8] and in [9]. Moreover, the AC50 in assay [3] is 89.5 µM (active).
As for `CCCCOC(=O)CCCCC(=O)OCCCC`, the molecule was called inactive in [1], in assay [2], in assay [3], in assay [4], in assay [5] and in assay [6]. The molecule was classed as inactive in assay [7], in assay [8] and in assay [9].
`C=CCc1ccc(OC)c(OC)c1`: the result in [1], in assay [3], in [4], in assay [5], in [6] and in [7] was inactive. In addition, the call in [8] and in [9] was inactive. In addition, in assay [2], the AC50 is 100 µM (active).
Consider `CCCCC(CC)CO` (stereo unspecified), for which the outcome in assay [1], in assay [3], in [4], in assay [5], in [6] and in assay [7] was inactive. Also, the molecule was called inactive in assay [8] and in assay [9]. In addition, the AC50 in assay [2] is 27.5 µM (active).
On to `CC(=O)OCC(COC(C)=O)OC(C)=O`, for which the molecule was called inactive in assay [1], in assay [2], in assay [3], in assay [4], in assay [5] and in assay [6]. Besides, the outcome in [7], in assay [8] and in assay [9] was inactive.
Consider `NC1CCCCC1`, for which the molecule was classed as inactive in [1], in assay [2], in assay [3], in assay [4], in assay [5] and in assay [6]. The result in assay [7], in assay [8], in assay [9] and in assay [10] was inactive.
Turning to `CCCC(=O)O`, the molecule was classed as inactive in [1], in [2], in assay [3], in assay [4], in assay [5] and in assay [6]. Further, the molecule was classed as inactive in [7], in assay [8] and in assay [9].
In the case of `CCCCCCCCCCCCCCCCO`, the molecule was classed as inactive in assay [1], in [2], in assay [3], in [4], in [5] and in assay [6]. Also, the molecule was called inactive in [7], in assay [8] and in assay [9].
As to `CN(C)C(=O)NC1(c2ccccc2)CCN(CCC[C@]2(c3ccc(Cl)c(Cl)c3)CCCN(C(=O)c3ccccc3)C2)CC1`, the half-maximal activity concentration (AC50) in [1] is 4.94 µM (active); in [2], 0.119 µM (active); in assay [3], 4.58 µM (active); in assay [4] it was 4.93 µM (active); in [6], 4.73 µM (active); in assay [7], 0.762 µM (active). In [8], the half-maximal activity concentration (AC50) is 4.4 µM (active). Also, the result in [5] and in assay [9] was inactive.
For `N[C@@H](Cc1c[nH]c2ccccc12)C(=O)O`, the call in assay [1], in assay [2], in assay [3], in assay [4], in assay [5] and in [6] was inactive. Moreover, the molecule was classed as inactive in [7], in assay [8] and in assay [9].
For the molecule `O=C1CCCCC1`, the result in assay [1], in [2], in assay [3], in assay [4], in assay [5] and in [6] was inactive. In addition, the molecule was classed as inactive in assay [7], in assay [8] and in [9].
For `CCN(CC)CCOc1ccc(C(=C(Cl)c2ccccc2)c2ccccc2)cc1`, the concentration at half-maximal activity (AC50) in [1] is 10.4 µM (active); in assay [2], 945 nM (active) [middle of 4 runs]; in assay [4], 9.35 µM (active); in [5], 13.6 µM (active); in assay [7] it was 2.59 µM (active) [middle of 4 runs]; in assay [8] it was 6.09 µM (active). The AC50 in [9] was 11.2 µM (active). The result in assay [1], in [3], in assay [4], in [5], in assay [6] and in assay [8] was inactive. Moreover, in [9], the outcome was inactive.
Regarding `CCCCCCC(C=O)=Cc1ccccc1`, the result in assay [1], in assay [4], in assay [5], in [7], in [8] and in assay [9] was inactive. Besides, the AC50 in assay [2] is 25.2 µM (active) and 15.7 µM (active); in [3] it was 4.87 µM (active) and 6.4 µM (active); in [6], 129 µM (active) and 60 µM (active); in [7] it was 26.3 µM (active).
Consider `CC1(C)C(=O)NC(=O)N1CO`, for which the result in assay [1], in assay [2], in [3], in assay [4], in assay [5] and in assay [6] was inactive. The molecule was called inactive in assay [8] and in assay [9]. Besides, the AC50 in [7] is 150 µM (active).
For the molecule `CC(=O)O[C@]1(C(C)=O)CC[C@H]2[C@@H]3C=C(Cl)C4=CC(=O)[C@@H]5C[C@@H]5[C@]4(C)[C@H]3CC[C@@]21C`, the AC50 was 27.3 µM (active) and 66.1 µM (active) and 100 µM (active) in [1]; 184 µM (active) and 142 µM (active) and 61.5 µM (active) in assay [2]; 100 µM (active) in assay [5]; 154 µM (active) and 170 µM (active) in assay [6]; 29.5 µM (active) and 52.1 µM (active) and 34.3 µM (active) in [7]; 54.5 µM (active) in assay [9]. Besides, the call in assay [1], in [2], in assay [3], in assay [4], in [5] and in [6] was inactive. The molecule was classed as inactive in assay [7], in [8], in assay [9] and in assay [10].
`O=C(Oc1ccccc1)c1cccc(C(=O)Oc2ccccc2)c1`: the call in assay [1], in [2], in [4], in assay [5], in assay [6] and in assay [7] was inactive. For the same molecule, the molecule was called inactive in assay [8] and in assay [9]. Moreover, in [3], the AC50 is 104 µM (active).
`CC(C)c1cccc(C(C)C)c1`: the molecule was called inactive in assay [1], in assay [2], in assay [3], in assay [4], in assay [5] and in [6]. The outcome in assay [7], in assay [8] and in assay [9] was inactive.
For `O=C(O)c1cccnc1`, the molecule was called inactive in assay [1], in assay [2], in assay [3], in assay [4], in [5] and in [6]. The outcome in assay [7], in assay [8] and in assay [9] was inactive.
On to `CC(N)=O`, for which the result in [1], in assay [2], in assay [4], in assay [5], in assay [6] and in assay [7] was inactive. Further, the call in assay [8], in [9] and in assay [10] was inactive. In addition, the AC50 in assay [2] is 28.9 µM (active).
For the molecule `C/C=C/C=C/C(=O)O`, the result in assay [1], in assay [2], in assay [3], in assay [4], in assay [5] and in assay [6] was inactive. For the same molecule, the molecule was classed as inactive in assay [7], in assay [8], in [9] and in [10]. The AC50 in assay [2] was 36.7 µM (active).
